The supplement of paper PMC4683952
Where a name gives a salt, the structure may show the parent alone. Among all 1,200 compounds or so, about 50 (4%) showed activity. Cut-off read from the data, not from the text of the source: all actives reach 1.3 or more but so do some inactives. For the sample, actives were picked, then their nearest neighbours and some compounds at random.

System: Lgr5 (MarsCy1-Lgr5-EGFP, U2OS)
Test: cell-surface Lgr5 expression (SCi1 fluorescence, background-subtracted) relative to WT DMSO (fold of DMSO control); higher = more Lgr5 at the plasma membrane, active = hit call of the paper
Details: U2OS MarsCy1-Lgr5-EGFP stable; treatment time: overnight; 16 µM; library: Johns Hopkins Clinical Compound Library

cell-surface Lgr5 expression, active:
Cc1scc2c1N(C(=O)CN1CCN(C)CC1)c1ccccc1NC2=O [Telenzepine] 1.3
Nc1ncn([C@H]2C[C@H](O)[C@@H](CO)O2)c(=O)n1 [Decitabine (5-aza-2-deoxycytidine)] 1.47
CCN(CC)CCOCCOC(=O)C(CC)(CC)c1ccccc1 [Oxeladin citrate salt] 1.48
C[C@]12CCC(=O)C=C1CC[C@@H]1[C@@H]2[C@@H](O)C[C@@]2(C)[C@H]1CC[C@]2(O)C(=O)COC(=O)CCC(=O)O [Hydrocortisone hemisuccinate monohydrate] 1.36
CC1(C)O[C@@H]2C[C@H]3[C@@H]4C[C@H](F)C5=CC(=O)C=C[C@]5(C)[C@H]4[C@@H](O)C[C@]3(C)[C@]2(C(=O)CO)O1 [Flunisolide] 1.47
CC1(C)O[C@@H]2C[C@H]3[C@@H]4C[C@H](F)C5=CC(=O)CC[C@]5(C)[C@H]4[C@@H](O)C[C@]3(C)[C@]2(C(=O)CO)O1 1.55
C[C@]12CCC(=O)C=C1CC[C@@H]1[C@@H]2[C@@H](O)C[C@]2(C=O)[C@@H](C(=O)CO)CC[C@@H]12 [Aldosterone] 1.55

cell-surface Lgr5 expression, inactive:
COc1cccc2c1C(=O)c1c(O)c3c(c(O)c1C2=O)C[C@@](O)(C(=O)CO)C[C@@H]3O[C@H]1C[C@H](N)[C@@H](O)[C@H](C)O1 [Epirubicin] 1.31
O=S(=O)([O-])[O-].[Cu+2] [Copper (II) sulfate] 1.27
CCN1C(=CC=Cc2ccc3ccccc3[n+]2CC)C=Cc2ccccc21 [Quinaldine blue (Pinacyanol chloride)] 1.53
CCCCNc1ccc(C(=O)OCCOCCOCCOCCOCCOCCOCCOCCOCCOC)cc1 [Benzonatate] 1.08
O=C(O)c1ccc[n+]([O-])c1 [Oxiniacic acid (nicotinic acid n-oxide)] 0.989
Cc1ccc(S(=O)(=O)NCl)cc1 [Chloramine-T hydrate] 0.672
CCC(=O)Oc1ccc(/C(CC)=C(\CC)c2ccc(OC(=O)CC)cc2)cc1 [Diethylstilbestrol dipropionate] 0.886
O=P(O)(O)OC1C(OP(=O)(O)O)C(OP(=O)(O)O)C(OP(=O)(O)O)C(OP(=O)(O)O)C1OP(=O)(O)O (stereo unspecified) [Phytic acid, dodecasodium salt hydrate] 0.522
Br.N [Ammonium bromide] 1.09
CC1CCC(NC(=O)N(CCCl)N=O)CC1 (stereo unspecified) [Semustine] 1.06
C[C@@H]1C/C=C/C=C/C=C/C=C/[C@H](O[C@@H]2O[C@H](C)[C@@H](O)[C@H](N)[C@@H]2O)C[C@@H]2O[C@](O)(C[C@@H](O)C[C@H]3O[C@@H]3/C=C/C(=O)O1)C[C@H](O)[C@H]2C(=O)O [Natamycin (Pimaricin)] 0.845
O=S(=O)([O-])[O-].O=S(=O)([O-])[O-].[Al+3].[Na+] [Aluminum sodium sulfate] 0.71
O=P([O-])([O-])[O-].O=P([O-])([O-])[O-].[Ca+2].[Ca+2].[Ca+2] [Calcium phosphate tribasic] 0.836
CC1=CC(=C(c2ccc(N)cc2)c2ccc(N)cc2)C=CC1=N [Basic fuchsin hydrochloride] 1.12
CC1(C)S[C@@H]2[C@H](NC(=O)COc3ccccc3)C(=O)N2[C@H]1C(=O)O 0.694
CC1(C)S[C@@H]2[C@H](NC(=O)COc3ccccc3)C(=O)N2[C@H]1C(=O)O [Penicillin V (phenoxymethyl penicillinic acid)] 1.08
NC[C@H]1O[C@H](O[C@H]2[C@H](O)[C@@H](O[C@H]3O[C@H](CO)[C@@H](O)[C@H](N)[C@H]3O)[C@H](N)C[C@@H]2N)[C@H](N)[C@@H](O)[C@@H]1O [Kanamycin B sulfate salt] 0.875
CCNC(=O)CCC/C=C\C[C@@H]1[C@@H](/C=C/[C@@H](O)CCc2ccccc2)[C@H](O)C[C@@H]1O [Bimatoprost] 1.06
C=C1c2c(Cl)ccc(O)c2C(O)=C2C(=O)[C@]3(O)C(O)=C(C(N)=O)C(=O)[C@@H](N(C)C)[C@@H]3[C@@H](O)[C@H]12.O=C(O)c1cc(S(=O)(=O)O)ccc1O [Meclocycline sulfosalicylate salt] 0.705
O=C([O-])CC(O)(CC(=O)[O-])C(=O)[O-].[Li+].[Li+].[Li+] [Tri-lithium citrate] 1.06
Cc1cc(O)c(C(=O)N[C@@H](C(=O)N[C@@H]2C(=O)N3C(C(=O)O)=C(CSc4nnnn4C)CS[C@H]23)c2ccc(O)cc2)cn1 [Cefpiramide] 0.869
CCSc1ccc2c(c1)N(CCCN1CCN(C)CC1)c1ccccc1S2 [Thiethylperazine malate] 1.12
Cc1cc2c(OCC(CNC(C)(C)C)OC(=O)c3ccccc3)cccc2[nH]1 (stereo unspecified) [Bopindolol Maleate] 1.3
C[n+]1c2cc(N)ccc2cc2ccc(N)cc21.Nc1ccc2cc3ccc(N)cc3nc2c1 [Acriflavine hydrochloride] 1.44
CO[C@@H]1[C@@H](O[C@@H]2O[C@H](C)[C@@H](O[C@H]3C[C@@](C)(O)[C@@H](OC(=O)CC(C)C)[C@H](C)O3)[C@H](N(C)C)[C@H]2O)[C@@H](CC=O)C[C@@H](C)[C@@H](O)/C=C/C=C/C[C@@H](C)OC(=O)C[C@H]1OC(C)=O [Josamycin] 1.1
Nc1nc(Cl)nc2c1ncn2[C@H]1C[C@H](O)[C@@H](CO)O1 [Cladribine (2-chloro,2-deoxyadenosine)] 0.832
O=c1[nH]c(=O)n([C@H]2C[C@H](O)[C@@H](CO)O2)cc1F [Floxuridine (5-fluorodeoxyuridine)] 0.664
CCN(CC)CC#CCOC(=O)C(O)(c1ccccc1)C1CCCCC1 (stereo unspecified) [Oxybutynin chloride] 0.687
CCC(C(=O)OCCN(CC)CC)c1ccccc1 (stereo unspecified) [Butetamate (Butethamate)] 1.2
Cc1cc(/C=C/c2ccc3cc(N(C)C)ccc3[n+]2C)c(C)n1-c1ccccc1 [Pyrvinium pamoate] 1.09
C[Se]CCC(N)C(=O)O [Seleno-D, L-methionine] 1.08
CCCCCC(=O)O[C@]1(C(C)=O)CC[C@H]2[C@@H]3CCC4=CC(=O)CC[C@]4(C)[C@H]3CC[C@@]21C [Progesterone caproate (17alpha-hydroxyprogesterone)] 1.05
CCCCCC(=O)O[C@]1(C(C)=O)CC[C@H]2[C@@H]3CCC4=CC(=O)CC[C@]4(C)[C@H]3CC[C@@]21C 1.11
CC(=O)[C@H]1CC[C@H]2[C@@H]3C[C@H](C)C4=CC(=O)CC[C@]4(C)[C@H]3[C@@H](O)C[C@]12C [Medrysone (6-alpha-Methyl-11-beta-Hydroxyprogesterone)] 1.27
CC(=O)[C@H]1CC[C@H]2[C@@H]3CCC4=CC(=O)CC[C@]4(C)[C@H]3CC[C@]12C [Progesterone] 1.16
CC(=O)OCC(=O)[C@H]1CC[C@H]2[C@@H]3CCC4=CC(=O)CC[C@]4(C)[C@H]3CC[C@]12C 1.01
CC(=O)[C@@]1(O)CC[C@H]2[C@@H]3C[C@H](C)C4=CC(=O)CC[C@]4(C)[C@H]3CC[C@@]21C [6α-Methyl-17α-hydroxy-progesterone (Medroxyprogesterone)] 1.45
CC(=O)O[C@]1(C(C)=O)CC[C@H]2[C@@H]3CCC4=CC(=O)CC[C@]4(C)[C@H]3CC[C@@]21C [Hydroxyprogesterone acetate (17alpha-Acetoxyprogesterone)] 1.21
NCCCC(N)(C(=O)O)C(F)F (racemic) 1.18
[Br-].[K+] [Potassium bromide] 0.93
CCOC(=O)[C@H](CCc1ccccc1)N[C@H]1CCc2ccccc2N(CC(=O)O)C1=O [Benazepril hydrochloride] 0.872
O=S(=O)(O)CCS [Mesna (2-Mercaptoethane Sulfonic Acid Sodium Salt)] 0.815
O=S(=O)(O)CCS [Mesna (2-Mercaptoethanesulfonic acid)] 0.844
O=P([O-])(O)O.[Na+] [Sodium phosphate monobasic] 1.11
[Na+].[O]=[Bi](=[O])[O-] [Sodium bismuthate] 0.965
CC1=C(C/C=C(\C)CCC[C@H](C)CCC[C@H](C)CCCC(C)C)C(=O)c2ccccc2C1=O [Vitamin K1 (Phylloquinone, phytonadione)] 0.865
NS(=O)(=O)c1cc2c(cc1C(F)(F)F)NC(Cc1ccccc1)NS2(=O)=O (stereo unspecified) [Bendroflumethiazide] 1.02
CCCC(O)C(CC)CO (stereo unspecified) [Ethohexadiol (2-Ethyl-1,3-hexanediol)] 1.04
Clc1ccc(CO/N=C(\Cn2ccnc2)c2ccc(Cl)cc2Cl)c(Cl)c1 [Oxiconazole nitrate] 0.871
